A selection: hits, their analogues and other compounds. The true share with any hit is near 4.5%.
DAX1 inh-1 = DAX1 (NR0B1) inhibitors on StAR promoter, primary screen, cell-based, luminescence, SF-1 (NR5A1), full-length DAX-1. HEK293T StAR-luciferase reporter, SF-1/DAX-1 repression relief. inhibition, % at 6.8 µM. 370,000 tested, 1.1% active;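 active means inhibition above the mean over all tested compounds plus 3 SD, cut at about 3.6% in these data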;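 further: 0% = DAX-1 cells with DMSO and 100% = cells lacking DAX-1 with DMSO; higher inhibition means more luminescence from relief of DAX-1 repression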
DAX1 inh-2 = DAX1 (NR0B1) inhibitors, primary screen, cell-based, HEK293, Gal4-DAX1, luciferase luminescence; Nuclear receptor subfamily 0 group B member 1 (Homo sapiens), P51843; HEK293 Gal4-DAX1 luciferase reporter; inhibition, % at 6.75 µM; 340,000 tested, 0.99% active;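 active means inhibition above the mean over all tested compounds plus 3 SD, cut at about 4.2% in these data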;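 further: 0% = DAX1-transfected cells with DMSO and 100% = empty-vector control cells with DMSO; inhibition shows as a rise in luminescence from relieved DAX1 repression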
hcDAF-12 act = H. contortus DAF-12 nuclear receptor activators, primary screen, cell-based, luminescence, HEK293, lit1-tk-luc reporter; HEK293 hcDAF-12 lit1-tk-luc reporter; 0% DMSO, 100% Δ7-dafachronic acid; 370,000 tested, 1.4% active; activation, % at 6.8 µM;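 active means activation above the mean of all tested compounds plus 3 SD, cut at about 5.5% in these data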;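 further: 100% = response to 3 µM Δ7-dafachronic acid high control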
ssDAF-12 act = S. stercoralis DAF-12 nuclear receptor activators, primary screen, cell-based, luminescence, HEK293, GRIP1 co-expression, lit1-tk-luc. AID 652126, 2013. 370,000 tested, 1% active. HEK293 ssDAF-12/GRIP1 lit1-tk-luc reporter; % of 3 µM dafachronic acid response. Nuclear hormone receptor DAF-12 (Strongyloides stercoralis). activation, % at 6.8 µM;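 active means activation above the mean over all tested compounds plus 3 SD, cut at about 0.9% in these data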;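 further: 0% = DMSO-only wells and 100% = 3 µM delta7-dafachronic acid wells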
hgDAF12 agonist = H. glycines DAF-12 receptor agonists, primary screen, cell-based, luminescence, HEK293, GAL4 fusion, UAS-luciferase. HEK293 GAL4-hgDAF12 UAS-luciferase reporter, agonist luminescence; normalized to butyrate control. activation, % at 6.8 µM. 370,000 tested, 1.8% active. AID 687014, 2013;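 active means activation above a cutoff set at the mean of all screened compounds plus 3 SD, cut at about 10% in these data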;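 further: 0% = DMSO wells and 100% = sodium butyrate wells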
GAA850 FXN act = FXN promoter activators, primary screen, cell-based, luciferase luminescence, HEK293 lucGAA850. HEK293 lucGAA850 FXN promoter luciferase reporter, 24 h; percent of 10 µM SAHA response. activation, % at 6 µM. 360,000 tested, 0.56% active. AID 540364, 2011;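 active means activation above the average of all compounds screened plus 3 SD, cutoff fixed separately per campaign, cut at about 7.5% in these data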;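 further: 0% = DMSO wells and 100% = 10 µM SAHA wells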
DAX1 conf = DAX1 (NR0B1) inhibitors relieving SF-1 repression, confirmation, cell-based, luminescence, HEK293T, full-length DAX-1, SF-1 activated StAR promoter; shares compounds with DAX1 inh-1; HEK293T StAR-promoter luciferase reporter, SF-1/DAX-1 repression; inhibition, % at 6.8 µM; 2,400 tested, 87% active; AID 652134, 2013;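 active means inhibition above the average of every tested compound plus 3 SD, cut at about 3.8% in these data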;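 further: 0% = DAX-1 cells with DMSO and 100% = no DAX-1 control cells with DMSO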
Target sequence (P51843 whole entry, looked up): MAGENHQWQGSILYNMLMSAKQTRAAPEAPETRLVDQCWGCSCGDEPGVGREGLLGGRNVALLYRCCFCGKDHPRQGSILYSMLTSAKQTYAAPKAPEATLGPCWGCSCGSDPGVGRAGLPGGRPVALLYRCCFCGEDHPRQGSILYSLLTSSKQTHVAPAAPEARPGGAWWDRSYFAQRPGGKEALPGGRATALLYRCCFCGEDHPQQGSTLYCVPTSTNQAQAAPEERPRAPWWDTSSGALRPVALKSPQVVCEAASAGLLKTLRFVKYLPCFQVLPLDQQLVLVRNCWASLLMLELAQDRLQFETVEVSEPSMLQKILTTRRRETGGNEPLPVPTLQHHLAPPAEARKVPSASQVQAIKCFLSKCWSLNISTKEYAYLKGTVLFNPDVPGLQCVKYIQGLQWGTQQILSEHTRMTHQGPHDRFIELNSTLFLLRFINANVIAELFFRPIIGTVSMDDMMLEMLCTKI
SF1 AF2mut Luc = StAR reporter signal changes without DAX1, counter-screen for DAX1 inhibitor project, cell-based, luminescence, AF-2 mutant SF-1, transactivation; shares compounds with DAX1 inh-1; AID 652136, 2013; HEK293 StAR-luciferase, SF-1 AF2 mutant; 2,400 tested, 78% active; inhibition, % at 6.8 µM;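 active means inhibition above the mean of all tested compounds plus 3 SD, cut at about 3% in these data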;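 further: 0% = DAX-1 transfected cells with DMSO and 100% = cells without DAX-1 with DMSO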
LXRb hcDAF ctr = LXR agonists, Gal4 luciferase reporter, confirmation, counter-screen for hcDAF-12 agonist project, cell-based, luminescence, HEK293, H. contortus campaign. HEK293 Gal4-LXR tk-luc reporter, 24 h; normalized: DMSO 0%, positive control 100%. shares compounds with hcDAF-12 act. 3,400 tested, under 10 active. activation, % at 6.8 µM. AID 743027, 2013;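 active means mean percent activation of the reporter above a cutoff set as the average over tested compounds plus their standard deviation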
hcDAF12 ag = H. contortus DAF-12 receptor agonists, confirmation, cell-based, luminescence, HEK293, lit1-tk-luc, triplicate. shares compounds with hcDAF-12 act. HEK293 hcDAF-12 lit1-tk-luc reporter; % of Δ7-dafachronic acid response. activation, % at 6.8 µM. 3,400 tested, 61% active. AID 743032, 2013;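 active means mean activation across triplicate tests above the threshold derived from the earlier primary screen, cut at about 5.5% in these data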;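 further: 0% = DMSO only wells and 100% = 3 µM Δ7-dafachronic acid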
hgDAF12 ag = H. glycines DAF-12 receptor agonists, confirmation, cell-based, luminescence, HEK293, GAL4-LBD fusion; HEK293 GAL4-hgDAF12 luciferase reporter, agonist mode; percent of butyrate response; shares compounds with hgDAF12 agonist; AID 743050, 2013; activation, % at 6.8 µM; 3,300 tested, 80% active;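 active means mean activation over triplicate wells above the hit cutoff derived from the earlier primary screen, cut at about 11% in these data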;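 further: 0% = DMSO low control and 100% = 2 mM sodium butyrate high control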
LXRb DAF12 ctr = LXR agonists, Gal4 luciferase reporter, confirmation, counter-screen for hgDAF-12 agonist project, cell-based, luminescence, HEK293, H. glycines campaign; shares compounds with hgDAF12 agonist; 3,300 tested, under 10 active; 24 h; activation, % at 6.8 µM;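 active means mean activation of the triplicate above a set limit carried over from the primary screen, none filed active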
* marks the source's active call; other numbers are inactive results; . = not tested or not shown.

SMILES	DAX1 inh-1	DAX1 inh-2	hcDAF-12 act	ssDAF-12 act	hgDAF12 agonist	GAA850 FXN act	DAX1 conf	SF1 AF2mut Luc	LXRb hcDAF ctr	hcDAF12 ag	hgDAF12 ag	LXRb DAF12 ctr
Cc1nnc(SCC(=O)Nc2nsc(-c3ccc(C(C)(C)C)cc3)n2)s1	7.3*	4.4*	7.3*	1	27*	6	11*	6.0*	1	6.9*	19*	1
COCCCNc1nc2c(-c3ccc(Cl)cc3)nnn2c2ccccc12	1	0	3	-1	-1	3	.	.	.	.	.	.
CC(OC(=O)c1ncc(Cl)c(Cl)c1Cl)C(=O)NC1(C#N)CCCCC1 (stereo not given)	0	0	1	0	2	1	.	.	.	.	.	.
Cc1csc(-c2nc3ccccc3n2C(C(=O)NC(C)(C)C)c2cc3ccccc3o2)c1 (stereo not given)	11*	.	9.4*	1.9*	16*	.	6.6*	6.0*	1	11*	18*	1
COC(=O)[C@H](C)NC(=O)NCc1ccc(F)cc1	1	0	2	-1	-1	-1	.	.	.	.	.	.
CC(=O)c1cccc(NC(=O)c2cnn3ccccc23)c1	5.6*	1	5.8*	-1	14*	6	6.5*	5.2*	.	.	12*	1
Cc1csc(NC(=O)COc2ccc3c(c2)CCC3)n1	4.7*	2	4	0	14*	2	9.6*	8.5*	.	.	17*	1
O=C1C(=O)N(Cc2ccc(-c3ccccc3)cc2)c2ccc(OC(F)(F)F)cc21	.	.	-2	-1	-1	.	.	.	.	.	.	.
COc1ccc(-c2ccc(C(=O)Nc3ccccc3)c3occc23)c(C)c1	6.7*	.	2	0	20*	1	10*	4.2*	.	.	11*	1
CCOC(=O)C1CCN(C(=O)c2ccc(NS(=O)(=O)c3ccc4[nH]c(=O)[nH]c4c3)cc2)CC1	0	0	0	-1	4	3	.	.	.	.	.	.
Cc1cccc(-c2cc(N)n(-c3ccccc3)n2)c1	7.8*	3	3	0	18*	3	11*	6.8*	.	.	21*	1
Cc1ccc(Cl)cc1NC(=O)N(C)CCOC(=O)Nc1cccc(Cl)c1	0	.	-2	-1	-1	.	.	.	.	.	.	.
O=C(NC1=NCCS1)c1csc2ccccc12	4.5*	3	8.3*	1.1*	17*	3	12*	8.1*	2	10.0*	19*	1
CCCc1ccc(OCc2ccc(C(=O)N/N=C/c3cccnc3)o2)cc1	5.9*	0	4	-1	14*	6	6.9*	4.3*	.	.	17*	1
CCc1ccc(-c2cc(N)n(-c3ccccc3)n2)cc1	7.3*	5.5*	5	1	17*	5	12*	7.2*	.	.	18*	1
COc1ccc(-c2cn3cc(C(F)(F)F)cc(Cl)c3n2)cc1	5.1*	3	12*	2.6*	23*	0	8.7*	6.9*	1	15*	21*	1
CC1CCN(C(=O)c2ccc(-c3ccccc3Cl)o2)CC1	17*	2	4	1	16*	7	14*	8.6*	.	.	13*	1
Cc1noc(C)c1-c1ccc(C(=O)Nc2ccccc2)c2occc12	9.7*	.	5	1.0*	18*	4	12*	2	.	.	13*	1
CC1CCN(C(=O)c2cc(-c3ccccc3O)on2)CC1	10*	4	6.2*	1.1*	24*	4	12*	9.4*	.	.	17*	1
O=C(c1cc(-c2cccc(O)c2)on1)N1CCCCCC1	2	3	4	1	9	2	.	.	.	.	.	.
Cc1ccc(S(=O)(=O)N2[C@@H](c3cccc(Cl)c3)C(C(=O)O)=CC[C@H]2c2ccc(C(C)C)cc2)cc1	0	1	-1	-1	1	0	.	.	.	.	.	.
Cc1ccc(OCCNC(=O)CNC(=O)c2ccc3c(c2)OCO3)cc1	0	0	1	-1	-2	-1	.	.	.	.	.	.
COc1ccc(C(=O)/C=C/Nc2cccc(O)c2)cc1	6.0*	-1	8.2*	1.2*	19*	3	14*	8.1*	2	12*	27*	2
O=C(c1cc(-c2cccc(O)c2)on1)N1CCOCC1	8.0*	1	4	1	16*	3	13*	7.1*	.	.	12*	1
